In PubChem BioAssay:
Calls of active or inactive are those of the source.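 How the source made its calls, unless noted: active means inhibition of the reporter signal at or above 50%; inactive means inhibition below 50%.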

How the values were obtained:
[1] = inhibitors of TNFa-induced NFkB p65 translocation, primary screen, imaging, HUVEC, MLSMR starter and 10KST1 sets (AID 438;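 active means inhibition above 20% together with a positive visual image hit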;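 further: compound added about 3h40 before a 20 min TNFalpha stimulation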;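 on inhibition: signal is the nuclear over cytoplasmic p65 intensity ratio per well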); settings: HUVEC TNFa-induced p65 nuclear translocation; cell count: measured here: nuclei count (cytotoxicity indicator), at 2.08 µM; inhibition: at 2 µM, stronger effect = higher value, 0% TNFa-plus-vehicle, 100% no-TNFa wells
[2] = reduction of polyQ htt aggregates in cells – imaging, exon1htt(103Q)mCFP cells, high-content imaging, primary screen (AID 483;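 active means visual image review flags a hit and inhibition of aggregation exceeds 20%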;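 further: compound exposure lasted 3 days before fixation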;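 on nuclei count: percent of the per-plate median nuclei count of sample wells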); settings: exon1htt(103Q)mCFP cell line, aggregate imaging, at 2 µM; inhibition of aggregation: stronger effect = higher value; nuclei count: measured here: cell count, toxicity
[3] = endothelial E-selectin expression blockers – imaging, HUVEC, immunofluorescence, MLSMR starter and 10KST1 sets, primary screen (AID 487;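 active means visually confirmed hit in the image check and inhibition above 20%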;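 on inhibition: signal is fraction of cell area covered by stained E-selectin grains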;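 on nuclei count: 100% = median nuclei count of all wells on the same plate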); settings: HUVEC TNFalpha-induced E-selectin immunofluorescence imaging, at 2 µM; inhibition: stronger effect = higher value; nuclei count: measured here: cell number, toxicity
[4] = biological target: Voltage-gated potassium channel subunit beta-2 (Rattus norvegicus) (UniProt P62483); experiment: inhibitors of rat Kvbeta2 reductase activity – biochemical, NADPH fluorescence, primary screen (AID 622;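 active means fluorescence slope higher than the sample average by over 3 SD, cut at about -0.22 in these data, passing the limit was not always enough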;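 further: slope of raw intensity against log time taken from 70 to 1610 s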); settings: recombinant KvBeta, 4-cyanobenzaldehyde reduction, at 10 µM, stronger effect = higher value
[5] = biological target: Voltage-gated potassium channel subunit beta-2 (Rattus norvegicus) (UniProt P62483); experiment: enhancers of rat Kvbeta2 NADPH turnover – biochemical, NADPH fluorescence, primary screen (AID 623;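 active means NADPH fluorescence slope more negative than the mean of all samples by about 3 SD, 99.7% confidence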;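 further: fluorescence intensity change per second fitted from 20 to 320 s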); settings: Recombinant KvBeta, NADPH fluorescence decrease slope, 10 min; at 10 µM; stronger effect = lower value
[6] = biological target: Alpha-2C adrenergic receptor (Homo sapiens) (UniProt P18825); experiment: compounds altering alpha2C-coupled GIRK flux – cell-based, HEK293 alpha2C/GIRK1/2, thallium flux, primary screen (AID 624;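 active means fluorescence slope after compound addition differing from the mean of all screened samples at 99.7% confidence, in either direction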;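 further: slope of fluorescence ratio to pre-addition baseline per second over 15 to 24 s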); settings: thallium flux BTC fluorescence, at 10 µM, actives lie on both sides
[7] = blockers of RIG-like receptor reporter activation – cell-based, Sendai virus stimulus, luciferase, 10K MLSCN set, TLR/RLR signaling modifier project, primary screen (AID 602276;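 active means inhibition at or above 50% at 10 µM; inactive means inhibition below 50%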;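 further: firefly luciferase from ISG56 promoter only with Renilla not read in this screen; 0% = Sendai virus plus DMSO and 100% = medium plus DMSO without virus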); settings: HEK293 RL24 IRF3 luciferase reporter, at 10 µM, stronger effect = higher value
[8] = TLR3 IRF3 reporter activation blockers – cell-based, poly I:C stimulus, luciferase, 10K MLSCN set, primary screen (AID 602277); settings: HEK293-TLR3 RL24 IRF3 luciferase reporter, at 10 µM, stronger effect = higher value

Chain of Alpha-2C adrenergic receptor (Homo sapiens) (P18825 whole entry, looked up): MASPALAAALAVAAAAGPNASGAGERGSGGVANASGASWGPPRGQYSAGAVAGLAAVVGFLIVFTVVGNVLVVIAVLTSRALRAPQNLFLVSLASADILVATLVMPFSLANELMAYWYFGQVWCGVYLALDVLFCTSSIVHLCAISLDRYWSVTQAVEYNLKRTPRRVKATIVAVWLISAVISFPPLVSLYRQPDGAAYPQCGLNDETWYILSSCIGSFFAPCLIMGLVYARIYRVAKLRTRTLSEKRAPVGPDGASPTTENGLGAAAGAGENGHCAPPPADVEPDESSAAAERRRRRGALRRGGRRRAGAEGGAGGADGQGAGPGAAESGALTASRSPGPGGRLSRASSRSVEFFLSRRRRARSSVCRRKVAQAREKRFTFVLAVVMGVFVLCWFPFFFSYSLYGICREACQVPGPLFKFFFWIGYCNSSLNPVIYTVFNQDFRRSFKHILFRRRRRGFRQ
Chain of Voltage-gated potassium channel subunit beta-2 (Rattus norvegicus) (P62483 whole entry, looked up): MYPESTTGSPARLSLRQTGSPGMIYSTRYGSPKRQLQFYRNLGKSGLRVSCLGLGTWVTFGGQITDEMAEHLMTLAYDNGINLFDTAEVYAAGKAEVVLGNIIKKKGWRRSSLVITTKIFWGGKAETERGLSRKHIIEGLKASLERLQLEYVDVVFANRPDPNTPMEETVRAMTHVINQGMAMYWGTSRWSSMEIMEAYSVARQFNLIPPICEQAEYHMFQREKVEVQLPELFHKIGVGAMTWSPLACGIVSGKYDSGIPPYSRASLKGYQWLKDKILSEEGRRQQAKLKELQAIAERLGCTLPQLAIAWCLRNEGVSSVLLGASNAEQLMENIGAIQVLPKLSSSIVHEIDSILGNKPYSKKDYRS

Question: For CC(C)=CC(=O)N1CCCc2ccccc21, which cell count [1] is on record?
Answer: The cell count was 308.

Question: What about the inhibition [1] of the same compound?
Answer: The inhibition was -2.8% (inactive).

Question: What about the inhibition of aggregation [2] of the same compound?
Answer: The inhibition of aggregation was -5.5% (inactive).

Question: And the nuclei count [2]?
Answer: The nuclei count was 84.6%.

Question: And the inhibition [3]?
Answer: Its inhibition is 3.3% (inactive).

Question: What about the nuclei count [3] of the same compound?
Answer: Its nuclei count is 96.7%.

Question: And the fluorescence slope [4]?
Answer: Its fluorescence slope is -0.606 (inactive).

Question: And the NADPH fluorescence slope [5]?
Answer: Its NADPH fluorescence slope is -2.8e-05 (inactive).

Question: And the slope [6]?
Answer: Its slope is 0.00337 (inactive).

Question: And the inhibition [7]?
Answer: The inhibition was 16.7% (inactive).

Question: And the inhibition [8]?
Answer: Its inhibition is 17% (inactive).

Question: Which cell count [1] does the source give for Cc1csc(NC(=O)CSc2nnc(Cc3cccn3C)n2-c2ccc(F)cc2)n1 here?
Answer: The cell count was 688.

Question: What about the inhibition [1] of the same compound?
Answer: The inhibition was -3.4% (inactive).

Question: What about the inhibition of aggregation [2] of the same compound?
Answer: Its inhibition of aggregation is 12.8% (inactive).

Question: What about the nuclei count [2] of the same compound?
Answer: The nuclei count was 74%.

Question: And the inhibition [3]?
Answer: Its inhibition is -48.6% (inactive).

Question: What about the nuclei count [3] of the same compound?
Answer: The nuclei count was 105%.

Question: What about the fluorescence slope [4] of the same compound?
Answer: Its fluorescence slope is -0.57 (inactive).

Question: And the NADPH fluorescence slope [5]?
Answer: The NADPH fluorescence slope was 2e-05 (inactive).

Question: What about the slope [6] of the same compound?
Answer: The slope was 0.00588 (inactive).

Question: And the inhibition [7]?
Answer: Its inhibition is -11.3% (inactive).

Question: What about the inhibition [8] of the same compound?
Answer: Its inhibition is 8.94% (inactive).

Question: Which results are given for CCOC(=O)C1CCN(c2c(N3CCCCCC3)c(=O)c2=O)CC1?
Answer: cell count [1]: 897; inhibition [1]: -0.9% (inactive); inhibition of aggregation [2]: -6.8% (inactive); nuclei count [2]: 98.7%; inhibition [3]: -84.4% (inactive); nuclei count [3]: 112%; fluorescence slope [4]: -0.581 (inactive); NADPH fluorescence slope [5]: -4.7e-05 (inactive); slope [6]: 0.0057 (inactive); inhibition [7]: 8.92% (inactive); inhibition [8]: 28.8% (inactive)

Question: What does the source list for Cc1ccc(-c2ccc(=O)n(CC(=O)NCCCN3CCCCC3C)n2)cc1 (stereo not drawn)?
Answer: cell count [1]: 397; inhibition [1]: 5% (inactive); inhibition of aggregation [2]: 3% (inactive); nuclei count [2]: 98.2%; inhibition [3]: 14.8% (inactive); nuclei count [3]: 96%; fluorescence slope [4]: -0.497 (inactive); NADPH fluorescence slope [5]: -1.9e-05 (inactive); slope [6]: 0.0058 (inactive); inhibition [7]: 11.3% (inactive); inhibition [8]: 21.8% (inactive)

Question: What does the source list for CCOC(=O)N1CCN(C(=O)CSc2nnc(-c3cc(OC)cc(OC)c3)o2)CC1?
Answer: cell count [1]: 228; inhibition [1]: 8.2% (inactive); inhibition of aggregation [2]: -10.3% (inactive); nuclei count [2]: 67.5%; inhibition [3]: -54.1% (inactive); nuclei count [3]: 99.6%; fluorescence slope [4]: -0.398 (inactive); NADPH fluorescence slope [5]: -5.6e-05 (inactive); slope [6]: 0.00254 (inactive); inhibition [7]: 12.2% (inactive); inhibition [8]: 29.1% (inactive)

Question: Which results are given for Brc1ccc2[nH]c3nc(SCCN4CCOCC4)nnc3c2c1?
Answer: cell count [1]: 683; inhibition [1]: -6.3% (inactive); inhibition of aggregation [2]: 9% (inactive); nuclei count [2]: 84.2%; inhibition [3]: -31.6% (inactive); nuclei count [3]: 114%; fluorescence slope [4]: -0.56 (inactive); NADPH fluorescence slope [5]: 1.6e-05 (inactive); slope [6]: 0.00594 (inactive); inhibition [7]: -18.9% (inactive); inhibition [8]: -40.9% (inactive)

Question: For CCc1nnc(NC(=O)NCN2C(=O)C3C4C=CC(C4)C3C2=O)s1 (stereo not drawn), which cell count [1] is on record?
Answer: Its cell count is 303.

Question: What about the inhibition [1] of the same compound?
Answer: The inhibition was 4.3% (inactive).

Question: And the inhibition of aggregation [2]?
Answer: Its inhibition of aggregation is 3.2% (inactive).

Question: What about the nuclei count [2] of the same compound?
Answer: The nuclei count was 92.9%.

Question: And the inhibition [3]?
Answer: The inhibition was -28.4% (inactive).

Question: And the nuclei count [3]?
Answer: The nuclei count was 96.4%.

Question: And the fluorescence slope [4]?
Answer: Its fluorescence slope is -0.458 (inactive).

Question: And the NADPH fluorescence slope [5]?
Answer: Its NADPH fluorescence slope is -0.000309 (inactive).

Question: And the slope [6]?
Answer: The slope was 0.00673 (inactive).

Question: And the inhibition [7]?
Answer: The inhibition was 7.26% (inactive).

Question: And the inhibition [8]?
Answer: The inhibition was 12.4% (inactive).

Question: Which cell count [1] does the source give for CCc1ccc(CCC(=O)Nc2ccc(C)c(C)c2)o1 here?
Answer: The cell count was 255.

Question: What about the inhibition [1] of the same compound?
Answer: The inhibition was 5.2% (inactive).

Question: And the inhibition of aggregation [2]?
Answer: Its inhibition of aggregation is -4.6% (inactive).

Question: What about the nuclei count [2] of the same compound?
Answer: The nuclei count was 80.2%.

Question: And the inhibition [3]?
Answer: Its inhibition is -34.3% (inactive).

Question: What about the nuclei count [3] of the same compound?
Answer: The nuclei count was 99.6%.

Question: And the fluorescence slope [4]?
Answer: Its fluorescence slope is -0.4 (inactive).

Question: What about the NADPH fluorescence slope [5] of the same compound?
Answer: The NADPH fluorescence slope was -5.2e-05 (inactive).

Question: And the slope [6]?
Answer: The slope was 0.006 (inactive).

Question: And the inhibition [7]?
Answer: The inhibition was -22.6% (inactive).

Question: And the inhibition [8]?
Answer: The inhibition was -50% (inactive).

Question: With CCN1CCN(c2nc3c(c(=O)[nH]c(=O)n3C)n2CCSc2nc3ccccc3s2)CC1 as the compound, how does the cell count [1] read?
Answer: The cell count was 638.

Question: And the inhibition [1]?
Answer: The inhibition was -11.8% (inactive).

Question: And the inhibition of aggregation [2]?
Answer: The inhibition of aggregation was -2.9% (inactive).

Question: And the nuclei count [2]?
Answer: The nuclei count was 111%.

Question: What about the inhibition [3] of the same compound?
Answer: The inhibition was -45.2% (inactive).

Question: And the nuclei count [3]?
Answer: The nuclei count was 113%.

Question: What about the fluorescence slope [4] of the same compound?
Answer: Its fluorescence slope is -0.431 (inactive).

Question: And the NADPH fluorescence slope [5]?
Answer: The NADPH fluorescence slope was -2.8e-05 (inactive).

Question: And the slope [6]?
Answer: Its slope is 0.00469 (inactive).

Question: What about the inhibition [7] of the same compound?
Answer: The inhibition was 12.2% (inactive).

Question: And the inhibition [8]?
Answer: The inhibition was 23.6% (inactive).

Question: Which results are given for Cc1nc(NCc2ccco2)c2oc3ccccc3c2n1?
Answer: cell count [1]: 337; inhibition [1]: 15% (inactive); inhibition of aggregation [2]: -4.3% (inactive); nuclei count [2]: 94.4%; inhibition [3]: 19.5% (inactive); nuclei count [3]: 96.4%; fluorescence slope [4]: -0.389 (inactive); NADPH fluorescence slope [5]: -1.9e-05 (inactive); slope [6]: 0.00599 (inactive); inhibition [7]: 3.36% (inactive); inhibition [8]: -32.5% (inactive)

Question: For CC(C(=O)Nc1ccccc1-c1ccccc1)N1CCOCC1 (stereo not drawn), which cell count [1] is on record?
Answer: The cell count was 555.

Question: What about the inhibition [1] of the same compound?
Answer: Its inhibition is -17.7% (inactive).

Question: And the inhibition of aggregation [2]?
Answer: The inhibition of aggregation was 5.4% (inactive).

Question: And the nuclei count [2]?
Answer: The nuclei count was 89.4%.

Question: What about the inhibition [3] of the same compound?
Answer: The inhibition was -27.4% (inactive).

Question: And the nuclei count [3]?
Answer: The nuclei count was 127%.

Question: And the fluorescence slope [4]?
Answer: The fluorescence slope was -0.527 (inactive).

Question: What about the NADPH fluorescence slope [5] of the same compound?
Answer: The NADPH fluorescence slope was -6.7e-05 (inactive).

Question: And the slope [6]?
Answer: Its slope is 0.00481 (inactive).

Question: And the inhibition [7]?
Answer: The inhibition was 3.12% (inactive).

Question: What about the inhibition [8] of the same compound?
Answer: Its inhibition is 86.4% (active).

Question: With CCOC(=O)CC12CN3CN(C1)CC(CC(=O)OCC)(C3)C2=O as the compound, how does the cell count [1] read?
Answer: The cell count was 596.

Question: What about the inhibition [1] of the same compound?
Answer: Its inhibition is -28.6% (inactive).

Question: What about the inhibition of aggregation [2] of the same compound?
Answer: Its inhibition of aggregation is 7.3% (inactive).

Question: What about the nuclei count [2] of the same compound?
Answer: Its nuclei count is 83.7%.

Question: And the inhibition [3]?
Answer: The inhibition was -54.7% (inactive).

Question: And the nuclei count [3]?
Answer: The nuclei count was 110%.

Question: What about the fluorescence slope [4] of the same compound?
Answer: Its fluorescence slope is -0.497 (inactive).

Question: And the NADPH fluorescence slope [5]?
Answer: The NADPH fluorescence slope was -2.2e-05 (inactive).

Question: And the slope [6]?
Answer: Its slope is 0.00533 (inactive).

Question: What about the inhibition [7] of the same compound?
Answer: Its inhibition is -1.85% (inactive).

Question: What about the inhibition [8] of the same compound?
Answer: The inhibition was 25.3% (inactive).

Question: For O=c1ccc2cc3c([nH]c4ccc(Br)cc43)oc-2c1O, which cell count [1] is on record?
Answer: The cell count was 447.

Question: And the inhibition [1]?
Answer: The inhibition was 4.7% (inactive).

Question: And the inhibition of aggregation [2]?
Answer: The inhibition of aggregation was -0.5% (inactive).

Question: And the nuclei count [2]?
Answer: The nuclei count was 111%.

Question: And the inhibition [3]?
Answer: Its inhibition is -84.7% (inactive).

Question: What about the nuclei count [3] of the same compound?
Answer: The nuclei count was 109%.

Question: What about the fluorescence slope [4] of the same compound?
Answer: The fluorescence slope was -0.596 (inactive).

Question: And the NADPH fluorescence slope [5]?
Answer: Its NADPH fluorescence slope is -5.1e-05 (inactive).

Question: And the slope [6]?
Answer: Its slope is 0.00638 (inactive).

Question: And the inhibition [7]?
Answer: Its inhibition is 11.2% (inactive).

Question: And the inhibition [8]?
Answer: The inhibition was 24.2% (inactive).
